According to PubChem BioAssay AID1159580 (chemical genetic matrix, 2015):
Among all 5,500 compounds or so, about 2,000 (36%) were called active. Another 18% or so got no clear call; they are omitted. Rule as the data show it: active = normalized growth mostly below about 0.91 (no sharp cut-off); inconclusive = no clear call, values can overlap the other calls; inactive = mostly above about 0.92. This is one part of the list.

Assay: chemical genetic growth profiling, strain panel (AID 1159580);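 also: tested at 20 µM; growth read once vehicle control cultures reached saturation at 30 °C; 1 = growth at the plate median or of vehicle wells; lower values mean less growth of the strain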
Conditions: growth OD

Measured: normalized growth

CCS(=O)(=O)CCn1c([N+](=O)[O-])cnc1C
inactive: S. cerevisiae deletion strains, locus YJR075W, strain HOC1, stronger effect = lower value 0.981 | S. cerevisiae deletion strains, locus YKL009W, strain mrt4, stronger effect = lower value 1.04 | S. cerevisiae deletion strains, locus YKL068W, stronger effect = lower value 1.02 | S. cerevisiae deletion strains, locus YKL085W, strain MDH1 (second series), stronger effect = lower value 1.04 | S. cerevisiae deletion strains, locus YKL085W, strain MDH1, stronger effect = lower value 1.04 | S. cerevisiae deletion strains, locus YKL160W, strain elf1, stronger effect = lower value 1.03 | S. cerevisiae deletion strains, locus YKL190W, strain CNB1, stronger effect = lower value 1.01 | S. cerevisiae deletion strains, locus YKR001C, strain vps1, stronger effect = lower value 1.03 | S. cerevisiae deletion strains, locus YKR026C, strain gcn3, stronger effect = lower value 0.984 | S. cerevisiae deletion strains, locus YKR091W, strain srl3, stronger effect = lower value 0.999 | S. cerevisiae deletion strains, locus YLL001W, strain dnm1, stronger effect = lower value 0.993 | S. cerevisiae deletion strains, locus YLL026W, stronger effect = lower value 1.01 | S. cerevisiae deletion strains, locus YLL041C, strain sdh2, stronger effect = lower value 0.993 | S. cerevisiae deletion strains, locus YLR027C, strain aat2, stronger effect = lower value 0.997 | S. cerevisiae deletion strains, locus YLR039C, strain RIC1, stronger effect = lower value 1.07 | S. cerevisiae deletion strains, locus YLR058C, strain SHM2, stronger effect = lower value 1.01 | S. cerevisiae deletion strains, locus YLR102C, strain apc9, stronger effect = lower value 1.01 | S. cerevisiae deletion strains, locus YLR113W, strain HOG1, stronger effect = lower value 0.938 | S. cerevisiae deletion strains, locus YLR221C, strain rsa3, stronger effect = lower value 0.989 | S. cerevisiae deletion strains, locus YLR258W, strain gsy2, stronger effect = lower value 1.01 | S. cerevisiae deletion strains, locus YLR262C, strain YPT6 (second series), stronger effect = lower value 0.967 | S. cerevisiae deletion strains, locus YLR262C, strain YPT6, stronger effect = lower value 1.1 | S. cerevisiae deletion strains, locus YLR268W, strain sec22, stronger effect = lower value 1.01 | S. cerevisiae deletion strains, locus YLR320W, strain mms22, stronger effect = lower value 0.972 | S. cerevisiae deletion strains, locus YLR330W, strain CHS5, stronger effect = lower value 1.01 | S. cerevisiae deletion strains, locus YLR342W, strain FKS1 (second series), stronger effect = lower value 1.06 | S. cerevisiae deletion strains, locus YLR342W, strain FKS1, stronger effect = lower value 1.02 | S. cerevisiae deletion strains, locus YLR357W, strain rsc2, stronger effect = lower value 0.999 | S. cerevisiae deletion strains, locus YLR370C, strain arc18, stronger effect = lower value 1 | S. cerevisiae deletion strains, locus YLR371W, strain rom2, stronger effect = lower value 1.01 | S. cerevisiae deletion strains, locus YLR384C, strain iki3, stronger effect = lower value 1.01 | S. cerevisiae deletion strains, locus YLR418C, strain cdc73, stronger effect = lower value 1.03 | S. cerevisiae deletion strains, locus YML016C, strain PPZ1, stronger effect = lower value 1.01 | S. cerevisiae deletion strains, locus YML032C, strain rad52, stronger effect = lower value 1.03 | S. cerevisiae deletion strains, locus YML120C, strain ndi1, stronger effect = lower value 1 | S. cerevisiae deletion strains, locus YML124C, strain tub3, stronger effect = lower value 1 | S. cerevisiae deletion strains, locus YMR058W, strain fet3, stronger effect = lower value 1 | S. cerevisiae deletion strains, locus YMR078C, strain ctf18, stronger effect = lower value 1.01 | S. cerevisiae deletion strains, locus YMR125W, strain sto1, stronger effect = lower value 0.976 | S. cerevisiae deletion strains, locus YMR129W, stronger effect = lower value 0.98 | S. cerevisiae deletion strains, locus YMR205C, strain PFK2, stronger effect = lower value 0.988 | S. cerevisiae deletion strains, locus YMR223W, strain ubp8, stronger effect = lower value 1.04 | S. cerevisiae deletion strains, locus YMR231W, strain pep5, stronger effect = lower value 0.991 | S. cerevisiae deletion strains, locus YMR263W, strain SAP30, stronger effect = lower value 1.02 | S. cerevisiae deletion strains, locus YMR307W, strain GAS1, stronger effect = lower value 1.21 | S. cerevisiae deletion strains, locus YNL067W, strain RPL9B, stronger effect = lower value 1.02 | S. cerevisiae deletion strains, locus YNL071W, strain lat1, stronger effect = lower value 0.982 | S. cerevisiae deletion strains, locus YNL128W, strain TEP1, stronger effect = lower value 1.02 | S. cerevisiae deletion strains, locus YNL153C, strain GIM3, stronger effect = lower value 1.01 | S. cerevisiae deletion strains, locus YNL183C, strain NPR1, stronger effect = lower value 0.915 | S. cerevisiae deletion strains, locus YNL209W, strain ssb2, stronger effect = lower value 0.987 | S. cerevisiae deletion strains, locus YNL233W, strain BNI4, stronger effect = lower value 1.02 | S. cerevisiae deletion strains, locus YNL248C, strain rpa49, stronger effect = lower value 1.01 | S. cerevisiae deletion strains, locus YNL250W, strain rad50, stronger effect = lower value 1.02 | S. cerevisiae deletion strains, locus YNL271C, strain bni1, stronger effect = lower value 1.02 | S. cerevisiae deletion strains, locus YNL298W, strain CLA4, stronger effect = lower value 1.03 | S. cerevisiae deletion strains, locus YNL307C, strain MCK1, stronger effect = lower value 1.05 | S. cerevisiae deletion strains, locus YNL322C, strain KRE1 (second series), stronger effect = lower value 1.01 | S. cerevisiae deletion strains, locus YNL322C, strain KRE1, stronger effect = lower value 1.01 | S. cerevisiae deletion strains, locus YNR049C, strain mso1, stronger effect = lower value 0.997 | S. cerevisiae deletion strains, locus YNR052C, strain pop2, stronger effect = lower value 1.01 | S. cerevisiae deletion strains, locus YOL006C, strain TOP1, stronger effect = lower value 1.04 | S. cerevisiae deletion strains, locus YOL012C, strain htz1 0.976 | S. cerevisiae deletion strains, locus YOL147C, strain pex11, stronger effect = lower value 1 | S. cerevisiae deletion strains, locus YOR001W, strain rrp6, stronger effect = lower value 0.971 | S. cerevisiae deletion strains, locus YOR061W, strain CKA2, stronger effect = lower value 1.01 | S. cerevisiae deletion strains, locus YOR069W, strain VPS5, stronger effect = lower value 1 | S. cerevisiae deletion strains, locus YOR070C, strain gyp1, stronger effect = lower value 1.01 | S. cerevisiae deletion strains, locus YOR080W, strain dia2, stronger effect = lower value 1.01 | S. cerevisiae deletion strains, locus YOR083W, strain WHI5, stronger effect = lower value 1 | S. cerevisiae deletion strains, locus YOR106W, strain vam3, stronger effect = lower value 1.02 | S. cerevisiae deletion strains, locus YOR136W, strain idh2, stronger effect = lower value 1.02 | S. cerevisiae deletion strains, locus YOR144C, strain elg1, stronger effect = lower value 1.01 | S. cerevisiae deletion strains, locus YOR184W, strain ser1, stronger effect = lower value 1.07 | S. cerevisiae deletion strains, locus YOR231W, strain MKK1, stronger effect = lower value 0.962 | S. cerevisiae deletion strains, locus YOR265W, strain rbl2, stronger effect = lower value 0.994 | S. cerevisiae deletion strains, locus YOR270C, strain vph1, stronger effect = lower value 0.977 | S. cerevisiae deletion strains, locus YOR290C, strain snf2, stronger effect = lower value 1.02 | S. cerevisiae deletion strains, locus YOR316C, strain cot1, stronger effect = lower value 1.02 | S. cerevisiae deletion strains, locus YPL051W, strain arl3, stronger effect = lower value 1.03 | S. cerevisiae deletion strains, locus YPL055C, strain LGE1, stronger effect = lower value 1.06 | S. cerevisiae deletion strains, locus YPL078C, strain atp4, stronger effect = lower value 1.01 | S. cerevisiae deletion strains, locus YPL106C, strain sse1, stronger effect = lower value 0.994 | S. cerevisiae deletion strains, locus YPL240C, strain hsp82, stronger effect = lower value 0.991 | S. cerevisiae deletion strains, locus YPL241C, strain CIN2, stronger effect = lower value 1.01 | S. cerevisiae deletion strains, locus YPL256C, strain CLN2, stronger effect = lower value 0.973 | S. cerevisiae deletion strains, locus YPR119W, strain clb2, stronger effect = lower value 1 | S. cerevisiae deletion strains, locus YPR141C, strain kar3, stronger effect = lower value 1.02 | S. cerevisiae deletion strains, locus YPR163C, strain tif3, stronger effect = lower value 1.01 | S. cerevisiae deletion strains, locus YPR167C, strain met16, stronger effect = lower value 1.02 | S. cerevisiae deletion strains, strain wtn01, stronger effect = lower value 1 | S. cerevisiae strains, strain wild type, stronger effect = lower value 1.05
